The structures appear in SMILES notation. The source made the active and inactive calls. The calls were made as follows: active = hit-call score of the fitted dose curve at least 0.9, where 1 is the maximum; inactive = score below 0.9.

Usually AC50 stands for the concentration giving half of the maximal activity seen.

Read-out in the test: Pyruvate Dehydrogenase Kinase 4 (PDK4), PDK4 (gene 5166)
In words: LTEA_HepaRG_PDK4: Life Technologies and Expression Analysis (LTEA) Assay for Pyruvate Dehydrogenase Kinase 4 (PDK4) using HepaRG (AID 2283525). Particulars: mRNA level, 48 h; actives raise or lower the signal. On the procedure: LTEA_HepaRG is a cell based, multiplexed-readout assay that uses HepaRG, a human liver cell line, with measurements taken at 48 hours after chemical dosing on a 96-well plate.LTEA_HepaRG_PDK4 is one of 102 assay component(s) measured in the LTEA HepaRG cell culture assay. It is a marker of Diseases associated with PDK4 including Platelet Glycoprotein Iv Deficiency and Diabetes Mellitus, Noninsulin-Dependent.Data from the assay component LTEA_HepaRG_PDK4 was analyzed into 1 endpoint. This assay endpoint, LTEA_HepaRG_PDK4, was analyzed with bidirectional fitting relative to DMSO as the negative control and baseline of activity. Using a type of inducible reporter, measures of mRNA induction for gain or loss-of-signal activity can be used to understand regulation of transcription factor activity. To generalize the intended target to other relatable targets, this assay endpoint is annotated to the kinase intended target family, where the subfamily is serine/threonine kinase.
A total of 1060 chemcials from the ToxCast library were tested in eight-point concentration-response experiments. Cell culture and cytotoxicity assays were conducted at Thermo Fisher Scientific's Custom Services facility (Madison, WI). A single lot of human HepaRG cells (Thermo Fisher Scientific, Frederick, MD) was used for the cell culture experiments. 96-well format collagen type I coated plates of human HepaRG cells were prepared using established methods. Briefly, cryopreserved HepaRG cells were thawed, plated at a density of approximately 100,000 cells/well in HepaRG Thaw, Plate, and General Purpose media (HPRG770, Thermo Fisher Scientific), and incubated for 48 hours. 0.5% DMSO was selected as vehicle control to balance the requisite need of DMSO in HepaRG cultures to maintain differentiation (for example, baseline metabolism, proportions of hepatocytes vs. cholangiocytes), while enabling further hepatic receptor pathway activation (for example, PXR and CAR) in response to chemical exposure. 48 hours after plating, the culture medium was replaced with HepaRG Serum-Free Incudtion Media. Cells were exposed to each test chemical in duplicate and maintained in CO2 incubators for another 48 hours. Chemical plates were thawed to room temperature and 200x concentrations of treatment groups were prepared. 8-point conentration-reponse curves were made with the highest exposure at 100 uM, followed by half-log dilutions, all in 0.5% DMSO. Each test plate contained variouse controls, induction positive controls (1mM phenobarbital), cytotoxicity positive controls ([…] aflatoxin B1), vehicle controls (0.5% DMSO), and total lysis controls (0.5% DMSO). Cell morphology images were taken using an Essen IncuCyte FLR automated microscope, with six 96-well plates imaged in about 24 minutes. Images were captured and exported and JPEG files. Spent culture media was transfered to black-well plates for the LDH assay, and remaining media was sorted at -80 C for later use. Cells were treated with RLT buffer and frozen until shipped for gene expression analysis. Total RNA was isolated from the cell suspension in 75 uL of Buffer RLT (Qiagen, Germantown, MD 20874) by Quintiles/Expression Analysis (Durham, NC) using a custom isolation procedure. Total RNA from each plate well was transferred to a preamplification plate. Fluidigm's 96.96 Dynamic ArrayTM (Fluidigm, Amsterdam, the Netherlands) technology was used for gene expression analyses by quantitative reverse transcription polymerase chain reaction (qRT-PCR, performed by Quintiles/Expression Analysis, Durham, NC)89. Standard TaqManTM Assays (Applied Biosystems/ThermoFisher Scientific, Foster City, CA) were used to assess the expression of 93 genes selected based on their selectivity and sensitivity to important hepatic receptors known to be modulated by environmental chemicals; importance in human hepatocyte functionality; and hepatotoxicity. […]
As to `c1ccc2ccccc2c1`, the call was inactive.
On the same count and under the same terms, the result for `O=c1c(-c2ccc(O)cc2)coc2cc(O)cc(O)c12` reads “inactive”.
On the same count and under the same terms, the result for `Cc1ccc(C(C)C)cc1` reads “inactive”.
Same read-out and setting: the result for `CCCCCCCCCCCO` reads “inactive”; that for `c1ccc2n[nH]nc2c1`, “inactive”.
Turning to `CC(C)(C)c1cc(/C=C2\SC(N)=NC2=O)cc(C(C)(C)C)c1O`, the AC50 is 12.4 µM (active).
Still for that read-out and setting: the result for `CCCCCCCCCCCC[N+](C)(C)C` reads 75.6 µM (active).
Same read-out and setting: the result for `c1ccc(C[n+]2cccc3ccccc32)cc1` reads 31 µM (active).
`O=C(OCCCCCCOC(=O)c1ccccc1)c1ccccc1`: the call was inactive.
On to `O=C1c2ccccc2C(=O)N1CCc1noc(-c2ccc(CN3CCCCCC3)s2)n1`, for which the outcome was inactive.
Same read-out and setting: the result for `CC[C@@H]1C[C@H](N(Cc2cc(C(F)(F)F)cc(C(F)(F)F)c2)C(C)=O)c2cc(C(F)(F)F)ccc2N1C(=O)OC(C)C` reads “inactive”.
Take `O=C(Nc1ccc(Cl)cc1)Nc1ccc(Cl)c(Cl)c1`: the AC50 was 27 µM (active).
Same read-out and setting: with `CN(C[C@@H](CC[N+]12CCC(C3CCCCC3)(CC1)CC2)c1ccc(Cl)c(Cl)c1)C(=O)c1cc(C(F)(F)F)cc(C(F)(F)F)c1` the figure was 82.4 µM (active).
Consider `CCCCCc1ccc(N)cc1`, for which the outcome was inactive.
The same measure, in the same setting: the result for `O=C(O)c1ccccc1-n1cc(C(=O)O)c(=O)c2cc(Nc3c(F)cc(F)cc3Cl)c(Cl)cc21` reads “inactive”.
As to `CCCOC(=O)c1cc(O)c(O)c(O)c1`, the half-maximal activity concentration (AC50) was 31.4 µM (active).
Consider `CCCCCCCCN(C)CCCCCCCC`, for which the compound was classed as inactive.
As for `CCCCOC(=O)CC(CC(=O)OCCCC)(OC(C)=O)C(=O)OCCCC`, the result was inactive.
The same measure, in the same setting: the result for `Cc1cccc2ccccc12` reads “inactive”.
On to `COc1cc(C(=O)NC2CCN(C)CC2)ccc1Nc1ncc2c(n1)N(C1CCCC1)CC(F)(F)C(=O)N2C`, for which the concentration at half-maximal activity (AC50) is 22.2 µM (active).
For the compound `Cc1ncc(CO)c(CO)c1O`, the compound was called inactive.
Same read-out and setting: the result for `C[C@]12CC[C@@H]3c4ccc(O)cc4CC[C@H]3[C@@H]1CCC2=O` reads “inactive”; that for `C[C@]12CC[C@@H]3c4ccc(O)cc4CC[C@H]3[C@@H]1CC[C@H]2O`, “inactive”; that for `O=CCCCC=O`, “inactive”.
On the same count and under the same terms, with `CC[C@H](NC(=O)c1cc(F)ccc1NS(=O)(=O)c1cccc2cccnc12)c1ccccc1` the entry was “inactive”; with `CC1=CC(=O)/C(=C(/C)O)C(=O)O1`, “inactive”.
Consider `O=C=NCCCCCCN=C=O`, for which the compound was called inactive.
As for `O=c1[nH]sc2ccccc12`, the compound was called inactive.
Consider `CC/C(=C(/CC)c1ccc(O)cc1)c1ccc(O)cc1`, for which the AC50 was 80.1 µM (active).
Take `Clc1ccccc1C(c1ccccc1)(c1ccccc1)n1ccnc1`: the half-maximal activity concentration (AC50) is 28.3 µM (active).
For `CCCC(=O)OCCC(C)C`, the compound was classed as inactive.
For `CC(C)(c1cc(Br)c(O)c(Br)c1)c1cc(Br)c(O)c(Br)c1`, the AC50 is 88.9 µM (active).
Same read-out and setting: the result for `CC1(C)NC(=O)N(c2ccc([N+](=O)[O-])c(C(F)(F)F)c2)C1=O` reads 80.1 µM (active).
For the compound `COc1cccc([C@H](O)C2CCN(CCc3ccc(F)cc3)CC2)c1OC`, the compound was called inactive.
On the same count and under the same terms, with `CC(C)(O)c1ccc(CNC(=O)c2cccnc2Oc2ccc3nonc3c2)cc1` the entry was “inactive”; with `CCCCOC(=O)c1ccc(O)cc1`, “inactive”.
For the compound `OC12N=C(c3ccccc3)SC1Cc1cc(Cl)ccc12` (stereo not given), the half-maximal activity concentration (AC50) is 8.96 µM (active).
On the same count and under the same terms, the result for `COc1ccc2cc(S(=O)(=O)N[C@H](CC(=O)N[C@H](Cc3ccc(CN4[C@H](C)CCC[C@@H]4C)cc3)C(=O)N(C)C(C)C)c3ccc4c(c3)OCO4)ccc2c1` reads 86.6 µM (active).
As for `NC(=O)c1nc(-c2cccc(-c3cc(F)ccc3OCC(F)(F)C(F)(F)F)c2)n[nH]1`, the compound was classed as inactive.
On the same count and under the same terms, the result for `Cc1cc2c(cc1C(F)(F)F)N(C(=O)Nc1ccc(Oc3cccnc3C)nc1)CC2` reads “inactive”.

Source of the values: PubChem BioAssay (EPA / NIEHS).
